# The whole screen tested about 220,000 compounds, of which about 8,200 (3.7%) were called active. The sample holds actives, similar compounds and a random draw of the others, so the mix is not that of the screen. A number with no mark means an inactive call.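 Rule for the calls: active = compounds that reduced the stress-induced luciferase reporter signal by more than about 70% of percent inhibition (limit read from the data); inactive = the rest.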
# Test: inhibitors of CHOP promoter induction, primary screen, cell-based, unfolded protein response, luciferase reporter (AID 2732);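 note: 0% = tunicamycin plus vehicle and 100% = wells without tunicamycin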
# Conditions: CHO-K1 CHOP-promoter luciferase, tunicamycin-induced, 15-18 h; at 10 µM; hits give high values
row,Compound,inhibition
1,COc1ccc(-n2c(=S)[nH]c3sc4c(c3c2=O)CCc2ccccc2-4)cc1,-20.5%
2,Cn1c(CSCC(=O)Nc2ccccc2)nnc1SCc1ccccc1,-6.7%
3,NC(=O)C1=C[C@@H](c2csc3ccccc23)C[C@@H](OCc2ccc(CO)cc2)O1,36.3%
4,CSc1nc(-c2ccco2)nn1C(=O)c1ccccc1Cl,78.2% (active)
5,COc1ccc(C)cc1-n1nnnc1SCc1nc2ccccc2c(=O)[nH]1,12.6%
6,O=C(c1ccccn1)c1ncc(C(F)(F)F)cc1Cl,23.4%
7,CCCN(c1ccc(C)cc1)c1nc(=O)c2cccnc2s1,12.3%
8,O=[N+]([O-])c1c(NCCO)cc(Sc2nc3ccccc3s2)c2nonc12,108% (active)
9,Cc1nc(SCC(=O)Nc2cc(C)on2)c2c3c(sc2n1)CCCC3,97.7% (active)
10,COC(=O)c1sc(NC(=S)NC(=O)c2ccc(C)cc2)nc1C,-2.37%
11,CCCSc1nc2c(c(=O)n(C)c(=O)n2C)n1Cc1ccc(C)cc1,77.2% (active)
12,CN1CCN(c2ccc(S(=O)(=O)N3CCOCC3)cc2NC(=O)CCc2ccccc2)CC1,-2.84%
13,COc1cccc(OC)c1C(=O)Nc1ccc(N2CCCCC2)cc1,15.2%
14,CCc1nc(C)ccc1OCC(=O)N(CC)CC,18.9%
15,CO/N=C/CC(=O)c1ccc(OC)cc1,-19.6%
16,CN(C)S(=O)(=O)c1ccc(C(=O)NCC(C)(C)N2CCOCC2)cc1,-18.3%
17,Cc1c(C(=O)N/N=C/c2ccccc2)[nH]c2c([N+](=O)[O-])cccc12,20%
18,CCCCCCCCn1c2c(c(=N)c3c1CCC3)CCCC2,75.5% (active)
19,Cc1ccc(-c2c[n+](CC(=O)Nc3ccccc3)c3n2CCC3)cc1,16.6%
20,CC(C)=NN1C(=O)c2ccccc2NC1(C)C,2.15%
21,OC(c1ccccc1)C(CN1CCOCC1)c1ccccc1 (stereo not drawn),9.34%
22,CC(C)(C)c1cc(NC(=O)NN2CCOCC2)nn1-c1c(Cl)cc(Cl)cc1Cl,11.2%
23,Cc1nc(NCc2ccccc2)c(C(N)=O)c2c1COC(C)(C)C2,-8.11%
24,CC(C)=CCC/C(C)=C/C(=O)O,-11.9%
25,O=C(Nc1n[nH]c(C(F)(F)F)n1)c1cccs1,3.43%

row,Compound,inhibition
1,CCOC(=O)c1c(N)nn(C(=O)c2ccccc2)c1-c1ccccc1,72.5% (active)
2,N#Cc1c(C(F)(F)F)cc(-c2cccs2)nc1N1CCCCC1,12.1%
3,COc1ccccc1-n1cn[nH]c1=S,11.5%
4,COc1ccc(COCC(O)CN2CCC(C(N)=O)CC2)cc1 (stereo not drawn),-5.79%
5,C/C(CC(C)C)=N\Oc1nc(C)cc(C)n1,-11.9%
6,O=[N+]([O-])c1cc([N+](=O)[O-])c2cccnc2c1O,16.7%
7,O=C(NC(=S)Nc1cccc2c(O)cccc12)c1cccc(Br)c1,32.1%
8,Cc1ccsc1C(=O)OCC(=O)c1cc2ccccc2o1,67.4%
9,O=C(NC1CCN(Cc2ccccc2)CC1)c1ccccc1F,22.9%
10,CCOc1ccc(N=Cc2c(O)n(-c3cccc(C)n3)c(=O)c3ccccc23)cc1,-5.5%
11,O=C(C1CC1)N1CCN=C1SCc1ccc(Cl)cc1,5.04%
12,Cc1cccc(OCCCC(=O)Nc2ccc(S(=O)(=O)N3CCCC3)cc2)c1,89% (active)
13,COc1cc(C(=O)OC(C)C(=O)NCC2CCCCC2)cc(NC(=O)c2ccco2)c1OC (stereo not drawn),101% (active)
14,Oc1ccc(N=Cc2c(O)ccc3ccccc23)cc1,40.5%
15,CCC(C)(C)c1ccc(Oc2ccc(NC(=O)COC(=O)C3=COCCO3)cc2)cc1,80.4% (active)
16,CCc1nnc(NC(=O)c2sc3nc(C)cc(COC)c3c2N)s1,-32%
17,Cc1c(NC(=O)C(=O)N/N=C/c2cccs2)c(=O)n(-c2ccccc2)n1C,9.69%
18,NNC(=O)COc1ccc(C2SCCS2)cc1,18.6%
19,CN1CCc2ccccc2C1Cc1ccccc1NC(=O)c1sc2ccccc2c1Cl (stereo not drawn),24.9%
20,CCCc1nc(-c2cc3cc(C)ccc3[nH]c2=O)no1,14.6%
21,CN(CC(O)COc1ccc(S(=O)(=O)N2CCOCC2)cc1Cl)C1CCCCC1 (stereo not drawn),9.37%
22,S=c1[nH]nc(-c2cc(-c3ccccc3)n[nH]2)n1/N=C/c1c2ccccc2cc2ccccc12,74% (active)
23,FC(F)(F)c1cc(-c2ccco2)nc(NCc2ccc(Cl)cc2)n1,81.4% (active)
24,Nc1ccccc1C(=O)NC1CCCCNC1=O (stereo not drawn),13.6%
25,CSc1nc(-c2ccccc2)nc(C(Cl)Cl)n1,102% (active)

row,Compound,inhibition
1,CC(=O)Nc1ccc(S(=O)(=O)N2CCSCC2)cc1,-25.3%
2,CCOC(=O)c1ccc(N2C(=O)CC(N(C)Cc3ccccc3)C2=O)cc1 (stereo not drawn),40.7%
3,Nc1c(Cl)cc(S(N)(=O)=O)cc1S(N)(=O)=O,4.35%
4,COCC(=O)Nc1nnc(COc2ccccc2)s1,-20.1%
5,O=c1c2ccccc2c(-c2ccccc2)nn1-c1ccccn1,38.6%
6,Cc1ccc(S(=O)(=O)N2CCN(C(=O)c3cccs3)CC2)cc1,18.5%
7,COc1ccc2oc(N)c(C=O)c(=O)c2c1,13.1%
8,COc1ccc2nc(NC(=O)c3ccc(Br)s3)sc2c1,95.9% (active)
9,Cc1ccc(NC(=O)CC(=O)Nc2ccc(C)cc2)cc1,20.6%
10,COc1cc(/C=C2/C(=O)NN(c3ccc(F)cc3)C2=O)cc([N+](=O)[O-])c1O,0.68%
11,COc1cc(SC#N)ccc1N=Cc1c(C)[nH]n(-c2ccc(C)cc2)c1=O,107% (active)
12,FC(F)(F)c1cc(C(F)(F)F)c2ccc(N3CCN(c4ccccc4)CC3)nc2n1,96.8% (active)
13,CCOC(=O)CSc1nc(C)c(Oc2ccc(Cl)cc2Cl)c(=O)[nH]1,10.4%
14,COc1ccc(CN2C(=O)C(C)S/C2=N/N=C/c2ccco2)cc1 (stereo not drawn),5.76%
15,CCOc1ccc(NS(=O)(=O)c2ccc(C)c(C(N)=O)c2)cc1,16.6%
16,Brc1ccc(-c2nn[nH]n2)cc1,6.83%
17,COCCn1nnnc1C(c1ccccc1Cl)N1CCN(c2ccccc2OC)CC1 (stereo not drawn),81.6% (active)
18,O=C(c1ccc(=O)oc1)N1CCC(C(O)(c2ccccc2)c2ccccc2)CC1,18.9%
19,Cc1nc2c(ncn2-c2ccccc2)c(=O)n1NC(=O)CN1CCCC1,9.81%
20,COC(=O)CSc1nccc(-c2cccs2)n1,-10.9%
21,Cc1cc(C(=O)NNS(=O)(=O)c2ccccc2C(F)(F)F)nn1C(C)(C)C,14.2%
22,c1ccc(-c2nc(NCc3ccco3)c3ccccc3n2)cc1,8.64%
23,COc1ccc(C(=O)Nc2ccccc2C(=O)N/N=C/c2ccc(O)c(OC)c2)cc1,88.8% (active)
24,COCCn1c(C)cc(C2=NNC(=Nc3ccc(F)cc3)SC2)c1C,-7.2%
25,CC12CN3CCN(CC(C3)/C1=N\NC(=O)c1ccccc1N)C2,7.18%

row,Compound,inhibition
1,COCCOC(=O)C1=C(C)N=c2s/c(=C\c3cccs3)c(=O)n2C1c1cccs1 (stereo not drawn),4.98%
2,c1ccc(-n2cccc2)c(N2CCCCC2)c1,-6%
3,CC1Cc2ccccc2N1CC(=O)Nc1ccc(S(N)(=O)=O)cc1 (stereo not drawn),-11.8%
4,COc1ccc(N=C(C)c2sc3ccccc3c2O)cc1,1.74%
5,O=C(c1ccc(F)cc1)n1c(=S)nc2ccccn21,20.7%
6,O=C(/C=C/c1ccc(Cl)cc1)N1CCN(c2ccccc2[N+](=O)[O-])CC1,32.3%
7,CCOC(=O)c1sc(-c2cccc([N+](=O)[O-])c2)cc1N,75.2% (active)
8,COc1ccc(CN2CCOC2=O)cc1OC,-5.21%
9,Cc1ccc(N2C(=O)CN=C2Nc2nc(C)cc(C)n2)cc1,17%
10,Cc1c(C#N)c(NC(=O)c2ccccc2)n(Cc2ccccc2)c1C,-4.55%
11,O=C(Cc1ccccc1)N/N=C/c1ccc(Cl)cc1Cl,-13.9%
12,COc1ccc(OC)c(Nc2nc3ccccc3n3cnnc23)c1,24.5%
13,CSc1ccccc1NC(=O)CN(C)CC(=O)Nc1ccc(Cl)cc1[N+](=O)[O-],18.7%
14,Cc1ccc(CC(=O)Nc2ccc(OC(F)F)c(Cl)c2)cc1C,62%
15,O=C(CNC(c1ccccc1)c1ccccc1)Nc1ccc(F)cc1,23.2%
16,Cc1ccc(C(=O)N/C(=C/c2ccc(-c3cccc([N+](=O)[O-])c3)o2)C(=O)NCCCN(C)C)cc1,8.44%
17,CCOC(=O)c1c(NC(=S)Nc2ccccc2C)sc2c1CCC2,34.1%
18,CCOc1ccc(-n2cnc3c(=O)[nH]c(N)nc32)cc1,8.78%
19,O=C(CCn1c(=O)[nH]c2ccccc2c1=O)NCCCN1CCN(c2cccc(Cl)c2)CC1,-9.62%
20,CC(C)Cc1nc(Nc2ccc(S(=O)(=O)N3CCCC3)cc2)c2nnn(Cc3ccccc3)c2n1,27.2%
21,CCS(=O)(=O)Nc1cccc(-c2cc(-c3ccccc3)c3cc(C)ccc3n2)c1,78.8% (active)
22,CCCCCCc1cc2cc(-c3nnc(-c4ccccc4)o3)c(=O)oc2cc1O,95.9% (active)
23,O=C(CSc1nnnn1-c1ccc(O)cc1)c1ccc(F)cc1,17%
